The list is not random: actives were taken first. Their share in the collection is about 17%.
HepG2 viability: counter-screen for TGF-b inhibitors: cytotoxicity in HepG2 cells | HepG2 CAGA-GFP viability, ATP luminescence, 18 h | Potency, µM (highest dose often 46.1 µM), most hits filed as cytotoxic | 410,000 compounds, 0.76% hits | AID 588856
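HepG2 CAGA-GFP cells (1000/well, DMEM with 1% FBS) received compound, then TGF-beta at 500 pg/mL final, and were incubated 18 hours at 37 degrees C. Viability was read by CellTiter-Glo luminescence. Media-only wells were set as complete cell-killing and DMSO as no toxicity.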
TGFb SMAD3 inh: inhibitors of TGF-b signaling. HepG2 CAGA-GFP TGF-b/SMAD3 reporter, GFP fluorescence, 18 h; TGF-beta stimulated, 500 pg/mL final. 410,000 compounds, 1.2% hits. Potency, µM (doses to about 46.1 µM), most hits filed as inhibitors; note: nearly all actives have a fitted effect of over 65% in size
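Inhibition was scored as loss of TGF-beta-induced (500 pg/mL final, 18 hours, 37 degrees C) GFP in HEPG2 cells carrying a CAGA-GFP reporter, in DMEM with 1% FBS. Well GFP was summed per cell; Activity was normalised to unstimulated and stimulated DMSO wells, then concentration-response fitting.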
DT40 TDP1 CPT: growth inhibition of DT40 Tdp1-/-;hTDP1 cells with camptothecin (screen for TDP1 inhibitors). chicken DT40 Tdp1-/-;hTDP1 cells + 20 nM CPT, ATP luminescence, 48 h. Potency, µM (highest dose often 46.2 µM), hits mostly inhibitors. 420,000 compounds, 12% hits. AID 686979; note: nearly all actives have a fitted effect of over 55% in size
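Cell growth measured by CellTiter-Glo luminescence after a minimum 48 h, 37 C compound exposure with 20 nM CPT in Tdp1-knockout DT40 cells stably expressing hTDP1, seeded 400/well; qHTS titration format.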
DT40 TDP1 no CPT: qHTS for Inhibitors of human tyrosyl-DNA phosphodiesterase 1 (TDP1): qHTS in cells in absence of CPT; AID 686978, 2013; DT40 Tdp1-/- hTDP1 cells, no CPT, ATP luminescence, 48 h; 420,000 compounds, 15% hits; Potency, µM (titrated, usually from 46.2 µM), hits mostly inhibitors; note: nearly all actives have a fitted effect of over 55% in size
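Compound effects on proliferation are scored in DT40 Tdp1-/-;hTDP1 cells in the absence of CPT. ATP levels (CellTiter-Glo luminescence) are recorded after a ≥48 hr, 37 °C incubation.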
HT1080 IDH1KD tx: toxicity to HT-1080 IDH1 knockdown cells (counter line); HT-1080 IDH1 knockdown viability, ATP luminescence, 48 h; Potency, µM (doses to about 46.1 µM), hits mostly cytotoxic; 360,000 compounds, 2% hits
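Luminescent ATP read-out (CellTiter-Glo, 10 min at room temperature) after 48 h compound exposure at 37 °C gave viability of IDH1-knockdown HT-1080 cells. Activity was normalised to DMSO and cell-free wells, then fitted as concentration-response curves.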
HT1080NT lethal: kills 2HG-producing HT-1080-NT fibrosarcoma cells; HT-1080-NT fibrosarcoma viability, CellTiter-Glo ATP luminescence, 48 h; Potency, µM (doses to about 46.1 µM), hits mostly cytotoxic; 360,000 compounds, 1.6% hits;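 note: NT is the 2HG producing partner of a matched IDH1 knockdown line; nearly all actives have a fitted effect of over 55% in size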
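Viability of the 2HG-overproducing fibrosarcoma line after 48 hours of compound exposure at 37 degrees C was determined by luminescence with CellTiter-Glo, and concentration-effect curves were then fitted and categorized.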
Of the large screens only hits and unclear results are named; the others gave an inactive call. Calls come from the whole dose curve; as a rule, active = well fitted curve in the direction sought with a large enough effect; inconclusive = small, poorly fitted or top-dose-only effect, or another doubt; inactive = no such curve, though single readings can be large; an effect the other way counts as inactive or inconclusive.

CCOc1ccc(N2C(=O)C(c3ccccc3)=C(c3nc4ccccc4s3)C2NC(C)=O)cc1 (stereo unspecified)	DT40 TDP1 CPT inconclusive, DT40 TDP1 no CPT 16.4µM
CCOc1ccc(NC(=O)c2c(Nc3ccccc3C)sc(C(=O)c3ccccc3)c2N)cc1	TGFb SMAD3 inh inconclusive, DT40 TDP1 CPT inconclusive, DT40 TDP1 no CPT 11.6µM (no result: HT1080 IDH1KD tx, HT1080NT lethal)
COc1ccc(OC)c(NC(=O)C2(C)CCN2C(=O)C2(c3ccc(Cl)cc3)CCC2)c1 (stereo unspecified)	TGFb SMAD3 inh inconclusive, DT40 TDP1 CPT inconclusive, DT40 TDP1 no CPT inconclusive, HT1080 IDH1KD tx inconclusive
Nc1ncnc2c1nc(-c1ccccc1)n2C1OC(CO)C(O)C1O (stereo unspecified)	HT1080 IDH1KD tx inconclusive
CCOc1cc(Br)c(C2C(C(=O)OC)=C(C)NC3=C2C(=O)c2ccccc23)cc1OCC (stereo unspecified)	DT40 TDP1 CPT 4.6µM, DT40 TDP1 no CPT 23µM (no result: HT1080 IDH1KD tx, HT1080NT lethal)
O=C(CSC1=NCCN1)Nc1cccc([N+](=O)[O-])c1	DT40 TDP1 CPT 15µM, DT40 TDP1 no CPT 21µM
Cc1cc(C)n(Cc2ccc(Cl)c(Cl)c2)c(=O)c1S(=O)(=O)c1ccccc1	DT40 TDP1 CPT inconclusive, DT40 TDP1 no CPT inconclusive
CCC(c1nnnn1-c1c(C)cccc1C)N1CCCN(Cc2ccc(F)cc2)CC1 (stereo unspecified)	DT40 TDP1 CPT inconclusive, DT40 TDP1 no CPT 16.4µM, HT1080 IDH1KD tx inconclusive, HT1080NT lethal inconclusive (no result: HepG2 viability, TGFb SMAD3 inh)
COc1cc(C(=O)N2CCN(c3cccc(C)c3C)CC2)cc(OC)c1OC	TGFb SMAD3 inh inconclusive, DT40 TDP1 CPT 0.82µM, DT40 TDP1 no CPT 0.82µM, HT1080 IDH1KD tx 0.82µM, HT1080NT lethal 1.2µM
Cc1ccc(NC(=O)Cc2nnc(SCC(=O)c3ccc(Br)cc3)n2C)cc1	DT40 TDP1 CPT inconclusive, DT40 TDP1 no CPT inconclusive, HT1080 IDH1KD tx 11µM, HT1080NT lethal inconclusive
CCOc1cc(C2C(C(=O)OC)=C(C)NC3=C2C(=O)c2ccccc23)c(Br)cc1OC (stereo unspecified)	DT40 TDP1 no CPT inconclusive (no result: HT1080 IDH1KD tx, HT1080NT lethal)
CSc1nc(C(=O)N2CCOc3ccc(CN4CCN(Cc5ccccn5)CC4)cc3C2)cs1	none (no result: HepG2 viability, TGFb SMAD3 inh, HT1080 IDH1KD tx, HT1080NT lethal)
CCOC(=O)N1CCC(NC(=O)c2c(C)nn(-c3ccc(C)cc3)c2-n2cccc2)CC1	none (no result: DT40 TDP1 CPT, DT40 TDP1 no CPT, HT1080 IDH1KD tx, HT1080NT lethal)
Cc1ccc(C(=O)NCc2ccco2)c(C)c1	none
CCn1c(SCC(=O)Nc2ccc(C)cc2)nnc1-c1ccccn1	DT40 TDP1 CPT inconclusive
COc1ccc(CNCC(O)(c2ccccc2)c2ccccc2)cc1	DT40 TDP1 CPT inconclusive, DT40 TDP1 no CPT 18.4µM
COC1=C(Nc2ccc(C)cc2)C(=O)c2ccccc2C1=O	TGFb SMAD3 inh inconclusive, DT40 TDP1 CPT inconclusive, DT40 TDP1 no CPT 16µM
Cc1nc(SCC(=O)N2CCN(c3ccccc3)CC2)n[nH]1	none
O=C(Nc1ccc(Cl)cc1)C1=Cc2cc(Cl)ccc2OC1	TGFb SMAD3 inh inconclusive, DT40 TDP1 CPT 18.4µM, DT40 TDP1 no CPT 25.9µM
CCOc1ccc(S(=O)(=O)n2nnc3ccccc32)cc1C	none
CCn1cc(CN2CCC(C(=O)Nc3ccc(Oc4ccccc4)nc3)CC2)cn1	TGFb SMAD3 inh inconclusive, DT40 TDP1 no CPT 21µM
O=C(CSC1=Nc2ccccc2C2CC=NN12)Nc1ccc(F)c(F)c1F (stereo unspecified)	DT40 TDP1 CPT inconclusive
CC(C)(C)OC(=O)C[C@@H]1C/C=C\C[C@H](CC(=O)N(CCO)Cc2ccccc2)C(=O)N[C@@H](c2ccccc2)COC1=O	DT40 TDP1 CPT inconclusive, DT40 TDP1 no CPT inconclusive
Cc1ccc(S(=O)(=O)N/N=C\c2ccc([N+](=O)[O-])o2)cc1C	DT40 TDP1 CPT 18.4µM, DT40 TDP1 no CPT inconclusive
O=Cc1ccc(OC(=O)c2cc(Cl)nc3ccccc23)cc1	DT40 TDP1 CPT inconclusive, DT40 TDP1 no CPT 21µM
CCc1ccccc1NC(=O)CCn1nc(C)c2c(C)n(-c3ccccc3)nc2c1=O	none (no result: HT1080 IDH1KD tx, HT1080NT lethal)
CCOC(=O)N1CCN(C(=O)c2ccc(Cn3c(=S)[nH]c4cc5c(cc4c3=O)OCO5)cc2)CC1	DT40 TDP1 CPT 23µM, DT40 TDP1 no CPT 16µM
Cc1ccc(-c2cnc(C(O)c3cccc(Cl)c3)[nH]2)cc1 (stereo unspecified)	DT40 TDP1 no CPT inconclusive, HT1080 IDH1KD tx inconclusive, HT1080NT lethal inconclusive
C[C@H](NC(=O)c1[nH]cnc1C(=O)Nc1cccc(Cl)c1)c1ccccc1	TGFb SMAD3 inh inconclusive, DT40 TDP1 CPT inconclusive, DT40 TDP1 no CPT 16µM, HT1080NT lethal inconclusive
Cc1cc(OCC(=O)N[C@@H](Cc2ccccc2)c2nc3ccccc3[nH]2)ccc1Cl	DT40 TDP1 no CPT inconclusive
O=C(NCC(c1ccco1)N1CCCC1)c1cccc(S(=O)(=O)N2CCOCC2)c1 (stereo unspecified)	none
COc1ccc(/C=C\c2onc(C)c2S(=O)(=O)N2CCC(C(=O)Nc3ccc(C)c(F)c3)CC2)cc1	TGFb SMAD3 inh 11µM, DT40 TDP1 CPT 5.2µM, DT40 TDP1 no CPT 6.5µM (no result: HT1080 IDH1KD tx, HT1080NT lethal)
Cc1ccsc1C(=O)N1CCCC(C)(C(=O)NS(=O)(=O)C2CC2)C1 (stereo unspecified)	DT40 TDP1 no CPT inconclusive
COc1ccc(CNCC(O)(c2ccccc2)c2ccccc2)cc1OC	DT40 TDP1 no CPT 13µM
Cc1nn(Cc2c(Cl)cccc2Cl)c(C)c1NC(=O)c1sc2ccccc2c1Cl	DT40 TDP1 CPT 18µM, DT40 TDP1 no CPT 16µM, HT1080 IDH1KD tx inconclusive, HT1080NT lethal inconclusive

Assay outcomes deposited in PubChem BioAssay by National Center for Advancing Translational Sciences (NCATS).
